Compound activity from PubChem BioAssay.
HT1080NT lethal = qHTS for induction of synthetic lethality in tumor cells producing 2HG: qHTS for the HT-1080-NT fibrosarcoma cell line; HT-1080-NT fibrosarcoma viability, CellTiter-Glo ATP luminescence, 48 h; Potency, µM (titrated, usually from 46.1 µM), without a hit: at the top dose activity, negative = less viability, most hits filed as cytotoxic; actives 1.6% (n = 360,000); AID 686970, 2013;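 further: NT is the 2HG producing partner of a matched IDH1 knockdown line; potency means the concentration at half of the fitted maximal effect; 0% = DMSO-treated cells and -100% = media-only wells without cells; nearly all actives have a fitted effect of over 55% in size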
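Toxicity toward the 2HG-producing NT line was scored as %Activity, normalised to DMSO and no-cell wells, from CellTiter-Glo luminescence after 48 hours' treatment.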
DT40 TDP1 no CPT = qHTS for Inhibitors of human tyrosyl-DNA phosphodiesterase 1 (TDP1): qHTS in cells in absence of CPT; AID 686978, 2013; actives 15% (n = 420,000); DT40 Tdp1-/- hTDP1 cells, no CPT, ATP luminescence, 48 h; Potency, µM (series often up to 46.2 µM), for the others: at the top dose activity change, negative = growth inhibition, actives largely listed as inhibitors; further: potency means the concentration at half of the fitted maximal effect; nearly all actives have a fitted effect of over 55% in size
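Chicken DT40 Tdp1-/- cells stably complemented with human TDP1 were seeded at 400 cells/well with DMSO in place of 20 nM camptothecin. After compound pinning, cells grew at least 48 hr at 37 °C; viability read by CellTiter-Glo luminescence.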
HT1080 IDH1KD tx = qHTS for induction of synthetic lethality in tumor cells producing 2HG: qHTS for the HT-1080-IDH1KD cell line. HT-1080 IDH1 knockdown viability, ATP luminescence, 48 h. Potency, µM (top dose mostly 46.1 µM), without a hit: top-dose activity, negative = toxicity, usual class: cytotoxic. actives 2% (n = 360,000). AID 686971, 2013;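 further: potency means the concentration at half of the fitted maximal effect; 0% = DMSO wells and -100% = cell-free medium wells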
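Luminescent ATP read-out (CellTiter-Glo, 10 min at room temperature) after 48 h compound exposure at 37 °C gave viability of IDH1-knockdown HT-1080 cells. Activity was normalised to DMSO and cell-free wells, then fitted as concentration-response curves.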
DT40 TDP1 CPT = qHTS for Inhibitors of human tyrosyl-DNA phosphodiesterase 1 (TDP1): qHTS in cells in presence of CPT; chicken DT40 Tdp1-/-;hTDP1 cells + 20 nM CPT, ATP luminescence, 48 h; Potency, µM (titrated, usually from 46.2 µM), without a hit: at the highest dose activity change, negative = growth inhibition, usual class: inhibitors; actives 12% (n = 420,000); AID 686979, 2013; further: potency means the concentration at half of the fitted maximal effect; nearly all actives have a fitted effect of over 55% in size
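Chicken DT40 Tdp1-/- cells stably complemented with human TDP1 were seeded at 400 cells/well in medium containing 20 nM camptothecin, exposed to pin-transferred compounds, and grown at 37 °C for at least 48 hr. Viability was read as ATP luminescence.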
IL1B secr inh = qHTS for Inhibitors of Inflammasome Signaling: IL-1-beta AlphaLISA Primary Screen; THP-1 LPS/ATP IL-1B secretion, AlphaLISA, 16 h; stronger effect = lower value; actives 4.7% (n = 360,000); activity change, % at 57.5 µM; in the data active means activity change below about -50%; inconclusive means mostly about -30% to -49%
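Secreted IL-1B measured by AlphaLISA bead assay after 16 h compound exposure of THP-1 cells; compounds (final up to 57.5 uM) added 1 h before LPS (250 ng/mL) and ATP (1.25 mM) stimulation; lower signal means less secretion.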
Active calls of the source: *; ? = inconclusive; · = not tested or not shown; [ ] = dose if it differs, or a comment. This is a sample that favours compounds with a hit; in the whole collection about 19% have one here. Unless noted, the call rests on the fitted dose curve; in most records, active means well fitted curve in the direction sought with a large enough effect; inconclusive means small, poorly fitted or top-dose-only effect, or another doubt; inactive means no such curve, though single readings can be large; an effect the other way counts as inactive or inconclusive. Unless noted, on the % scale 0 is the no-effect control and ±100 the full control effect.

SMILES | HT1080NT lethal | DT40 TDP1 no CPT | HT1080 IDH1KD tx | DT40 TDP1 CPT | IL1B secr inh
COc1ccccc1/C=C/C1(C(=O)NC2CCCC2)CC(=O)N1c1ccccc1 (configuration not stated) | 16µM* | 7.3µM* | ? | 6.5µM* | 97
CC(C)[C@H](N)C(=O)N1CCC(C(=O)N[C@@H](Cc2ccccc2)C(=O)NCc2ccc(F)cc2)CC1 | 2% | 0% | -1% | -1% | -4
N#CCSc1nccc(/C=C/c2ccccc2)n1 | -15% | -8% | -20% | 18% | -92*
CCOCCCNC(=O)NC(CCC(C)C)c1c(-n2cccc2)sc2c1CCN(C)C2 (configuration not stated) | · | 16µM* | · | 16µM* | ·
COc1cccc(CCNC(=O)Cn2c(-c3cccs3)cc3ccccc32)c1 | · | ? | · | 21µM* | ·
CCOC(=O)c1cnc(-n2nc(C)cc2C)nc1NCc1ccc2c(c1)OCO2 | -25% | ? | ? | ? | -11
COc1ccc(NC(=O)C(c2ccc(C#N)cc2)n2c(=O)c(-c3cc4ccccc4[nH]3)nc3ccccc32)cc1 (configuration not stated) | -29% | 15µM* | ? | 21µM* | 12
COc1cccc(OC)c1C(=O)Nc1cc2c(cc1N1CCOCC1)n(C)c(=O)n2C | -2% | 18% | 4% | -3% | ?
Cc1cc(C(=O)c2ccc(Cl)cc2)c(NC(=O)CCl)s1 | ? | 7.3µM* | ? | 8.2µM* | -117*
COc1ccc(-n2nc(C(=O)NCC(=O)NCC3COc4ccccc4O3)c3ccccc3c2=O)cc1 (configuration not stated) | -3% | ? | -17% | ? | -28
COc1cc2c(cc1OC)C1N(CC2)C(=O)CCC12C(=O)CCCC2=O (configuration not stated) | · | -4%[9.04 µM] | · | 10%[9.04 µM] | ·
COc1ccc(-c2csc(NCCc3nc4cc(Cl)c(N5CCCCC5)cc4n3CCOCCO)n2)cc1 | 0% | 9.2µM* | 1% | 23µM* | 0
CCOC(=O)c1c(C)[nH]c(C(=O)COC(=O)[C@H](C)NC(=O)c2ccccc2Cl)c1C | 10% | -28% | 6% | -8% | 14
O=C(COc1ccc(C(=O)NCC2CCCO2)cc1)Nc1cccc(C(F)(F)F)c1 (configuration not stated) | 1% | ? | -6% | ? | 3
CC1(C(=O)Nc2ccc3[nH]ncc3c2)CCN1C(=O)CCc1ccccc1 (configuration not stated) | 16% | ? | 19% | ? | -7
COc1ccc(N2CCN(C(=O)c3cnn(-c4ccc(OC)cc4)c3C3CCN(C(=O)OC(C)(C)C)CC3)CC2)cc1 | · | ? | · | 18µM* | ·
Cc1cc(N2CCC(C(=O)N3CCN(c4cccc(C)c4C)CC3)CC2)n2ncnc2n1 | -3% | 21µM* | -6% | ? | -25
CC(C)(C)OC(=O)N1CCC(c2c(C(=O)N3CCN(C(=O)c4ccco4)CC3)cnn2-c2ccccc2)CC1 | · | -8% | · | -14% | ·
O=C(Nc1nc(-c2ccc(S(=O)(=O)N3CCCC3)cc2)cs1)c1ccco1 | -6% | 18µM* | -22% | 23µM* | -15
CCCCn1nc(C(=O)N2CCN(S(=O)(=O)c3ccccc3)CC2)c2ccccc2c1=O | -3% | 15µM* | 1% | ? | 1
COc1ccc(CCNC(=O)c2cc3c(=O)n4ccccc4nc3n(CC3CCCO3)c2=N)cc1OC (configuration not stated) | 4% | ? | 6% | 21µM* | -14
COC(=O)C1=C(C)N(Cc2ccccc2)C(=NCc2cccc(C(F)(F)F)c2)N[C@H]1c1cccc(F)c1 | ? | 6.5µM* | ? | 6.5µM* | -104*
CC(C)OC(=O)c1c(N)n(CCCN2CCOCC2)c2nc3ccccc3nc12 | -12% | -7% | -15% | -9% | -11
CC(C)Cn1c(SCC(=O)NC2CC2)nc2ccc(Cl)cc2c1=O | -3% | ? | -2% | -23% | -2
CN1C(=O)/C(=C\c2ccccc2F)Sc2ccc(C(=O)NC3CCN(Cc4ccccc4)CC3)cc21 | 21µM* | 23µM* | 16µM* | 18µM* | -14
Cc1cccc(N(CC(=O)NCCSc2ccccn2)S(=O)(=O)c2ccccc2)c1 | -3% | 15µM* | -2% | ? | 6
CC(OC(=O)C1CCN(S(=O)(=O)c2ccc(C(C)(C)C)cc2)CC1)C(=O)N(C)C1CCCCC1 (configuration not stated) | 1% | ? | -3% | ? | 7
